Records with an inconclusive call do not appear. Calls of active or inactive are those of the source. Calls come from the whole dose curve; as a rule, active = well fitted curve in the direction sought with a large enough effect; inconclusive = small, poorly fitted or top-dose-only effect, or another doubt; inactive = no such curve, though single readings can be large; an effect the other way counts as inactive or inconclusive.
What was measured:
[1] = Cellular Toxicity (caspase-3) N2a (AID 665); details: N2a cells, luminescence, normalized: DMSO 0%, 10 µM staurosporine 100%; series mostly up to 92.2 µM;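 note: compound exposure lasted 16 h at 37 °C before readout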
Procedure, shortened: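 N2a cells, 1500/well, 5 h settle at 37 °C; cpd 16 h, 37 °C; Caspase-Glo 3/7, 1 h RT; luminescence. Norm: DMSO = 0, 10 uM staurosporine = 100%. AC50, Hill fit.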

[2] = Cellular Toxicity (caspase-3) NIH 3T3 (AID 666); details: NIH 3T3 caspase-3 activation, apoptosis/toxicity, 0% DMSO, 100% is 100 µM tamoxifen; series mostly up to 92.2 µM;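 note: caspase signal read after 16 h compound exposure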
Procedure, shortened: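 Luminescence from aminoluciferin released by caspase-3/7 cleavage of a peptide substrate served as read-out. Mouse fibroblast NIH 3T3 cells were exposed to compounds over a concentration range for 16 hours, and AC50 values came from standard Hill modelling.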

[3] = Cellular Toxicity (caspase-3) Renal Proximal Tubule (AID 667); details: renal proximal tubule cells, primary cells freshly taken from rat; Potency: caspase-3 activation; series mostly up to 91.7 µM;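 note: cells exposed to compound for 16 hours at 37 °C before detection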
Procedure, shortened: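 Primary rat proximal tubule cells, 1000/well, 5 h plating at 37 °C, then compound 16 h at 37 °C. Caspase-Glo 3/7 reagent, 1 h RT, luminescence. Normalized to DMSO (basal) and 10 uM staurosporine (100%); Hill-fit AC50.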

[4] = target: Cytochrome P450 2C9 (Homo sapiens) (UniProt P11712); assay: qHTS Assay for Inhibitors and Substrates of Cytochrome P450 2C9 (AID 883); details: recombinant CYP2C9, luciferin-H luminescence, 60 min; series mostly up to 11.4 µM; note: nearly all actives have a fitted effect of over 60% in size
Procedure, shortened: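 CYP2C9 deoxyluciferin hydroxylation, 37C, 60 min with NADPH regeneration; 10nM enzyme, 100uM Luciferin-H (KM). Glo detection reagent stopped reaction; luminescence normalized to sulphaphenazole (57uM) full inhibition.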

[5] = target: Cytochrome P450 3A4 (Homo sapiens) (UniProt P08684); assay: qHTS Assay for Activators of Cytochrome P450 3A4 (AID 885); details: recombinant CYP3A4, Luciferin-PPXE luminescence, 60 min; series mostly up to 11.4 µM; note: nearly all actives have a fitted effect of over 65% in size
Procedure, shortened: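 Human CYP3A4 (20 nM) with Luciferin-PPXE at 25 uM (its KM) in 200 mM KPO4; 10 min compound preincubation, then NADPH regeneration and 60 min reaction at RT. Luciferin read by luminescence; normalized to 57 uM ketoconazole full inhibition.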

[6] = target: Cytochrome P450 2D6 (Homo sapiens) (UniProt P10635); assay: qHTS Assay for Inhibitors and Substrates of Cytochrome P450 2D6 (AID 891); details: recombinant CYP2D6, luciferin-ME EGE luminescence; series mostly up to 11.4 µM;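 note: luciferin methyl ether substrate demethylated by CYP2D6 with NADPH regeneration; nearly all actives have a fitted effect of over 60% in size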
Procedure, shortened: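 Human CYP2D6 (5 nM) with 30 uM Luciferin-ME EGE (at Km) in 100 mM KPO4, compound preincubated 10 min, then NADPH regeneration system for 60 min at room temperature. Luciferin read by luminescence; normalized to 1.43 uM quinidine.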

[7] = target: Cytochrome P450 2C19 (Homo sapiens) (UniProt P33261); assay: qHTS Assay for Inhibitors and Substrates of Cytochrome P450 2C19 (AID 899); details: recombinant CYP2C19, luciferin-H EGE luminescence; series mostly up to 11.4 µM; note: nearly all actives have a fitted effect of over 60% in size
Procedure, shortened: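 In 50mM KPO4, the reaction held 5nM enzyme and KM-level (10uM) Luciferin-H EGE; it ran 60 min at 37C after NADPH regeneration and a 10 min compound preincubation. Luminescence values were scaled to 57uM ketoconazole as complete inhibition.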

[8] = Cell Viability - LYMP2-001 (AID 921); details: LYMP2-001 lymphoblastoid cell viability; series mostly up to 92.2 µM; note: nearly all actives have a fitted effect of over 70% in size
Procedure, shortened: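 Human lymphoblastoid cells (Coriell), 2500 per well, were preincubated 5 hr at 37 C, then exposed to compounds in complete medium for 24 hr at 37 C. Cellular ATP was read by CellTiter-Glo luminescence; AC50 from Hill fits of concentration-response data.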

[9] = MultiTox-Fluor Cytotoxicity Assay - LYMP1-001 - Dead Cells (AID 946); details: LYMP1-001 lymphoblastoid cells, dead-cell protease fluorescence; series mostly up to 92.2 µM
Procedure, shortened: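 LYMP1-001 lymphoblastoid cells (2500/well) treated 16 h at 37 C. Dead-cell protease cleavage of bis-AAF-R110 read at Ex/Em 485/520. Normalized to DMSO and 15 uM tetraoctylammonium bromide; AC50 from Hill fits.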

[10] = MultiTox-Fluor Cytotoxicity Assay - LYMP1-001 - Live Cells (AID 947); details: LYMP1-001 lymphoblastoid cells, live-cell protease fluorescence viability; series mostly up to 92.2 µM
[11] = Cell Viability - LYMP1-002 - Assay at 16 hr (AID 948); details: LYMP1-002 lymphoblastoid cell viability; series mostly up to 92.2 µM
Procedure, shortened: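 Human lymphoblastoid cells (LYMP1-002), 2500/well, were preincubated 5 hr at 37 C, then exposed to compounds for 16 hr at 37 C in complete medium. Cellular ATP was read by CellTiter-Glo luminescence after 30 min at room temperature; AC50 from Hill fits.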

[12] = MultiTox-Fluor Cytotoxicity Assay - LYMP1-003 - Dead Cells (AID 961); details: LYMP1-003 lymphoblastoid cells, dead-cell protease fluorescence; series mostly up to 92.2 µM; note: nearly all actives have a fitted effect of over 70% in size
Procedure, shortened: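 LYMP1-003 human lymphoblastoid cells (2500/well) exposed to compound 16 h at 37 C in complete medium; dead-cell protease read with bis-AAF-R110 fluorescence (Ex/Em 485/520) after 60 min at room temperature. Normalized to DMSO and 15 uM tetraoctylammonium bromide; AC50 from Hill fit.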

[13] = MultiTox-Fluor Cytotoxicity Assay - LYMP1-003 - Live Cells (AID 962); details: LYMP1-003 lymphoblastoid cells, MultiTox-Fluor live-cell protease fluorescence; series mostly up to 92.2 µM;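 note: cytotoxic hits lower the live-cell protease signal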
Procedure, shortened: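 qHTS, 1536-well; 2500 cells/well LYMP1-003; 5 hr 37 C settle; cpd 16 hr 37 C; MultiTox-Fluor reagent 60 min RT; live-cell protease fluor. 405/510; Hill-fit AC50; tetraoctylammonium bromide pos. ctrl.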

[14] = Cell Viability - LYMP1-003 - Assay at 24 hr (AID 963); details: LYMP1-003 lymphoblastoid cell viability; series mostly up to 92.2 µM
Procedure, shortened: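 Cells seeded at 2500/well, 5 hr at 37 C; compounds added; 24 hr at 37 C; CellTiter-Glo added, 30 min room temperature; luminescence read. Decrease in ATP taken as cytotoxicity, AC50 from Hill modelling.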

[15] = Cell Viability - LYMP1-003 - Assay at 40 hr (AID 964); details: LYMP1-003 lymphoblastoid viability; series mostly up to 92.2 µM; note: nearly all actives have a fitted effect of over 60% in size
Procedure, shortened: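 Cells were seeded at 2500 per well and incubated 5 hr at 37 C. Compounds were added across a concentration series and left 40 hr at 37 C. CellTiter-Glo was added for 30 min at room temperature before luminescence reading.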

[16] = Cell Viability - LYMP2-003 (AID 965); details: LYMP2-003 lymphoblastoid cell viability; series mostly up to 92.2 µM;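 note: cells exposed to compounds for 24 h before reading; nearly all actives have a fitted effect of over 50% in size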
Procedure, shortened: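 Human lymphoblastoid cells (2500/well) were pre-incubated 5 hr at 37 C, then exposed to compounds over a concentration range for 24 hr at 37 C. Intracellular ATP was read by CellTiter-Glo luminescence; AC50 came from Hill-equation fits.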

[17] = Cell Viability - LYMP2-004 (AID 966); details: LYMP2-004 lymphoblastoid cell viability, qHTS; series mostly up to 92.2 µM; note: nearly all actives have a fitted effect of over 65% in size
Procedure, shortened: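 Cells seeded 2500/well, rested 5 hr at 37 C, dosed across a concentration series, incubated 24 hr at 37 C, then CellTiter-Glo added for 30 min at room temperature and luminescence read. Hill fitting gave AC50.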

[18] = Cell Viability - LYMP2-005 (AID 967); details: LYMP2-005 lymphoblastoid cell viability; series mostly up to 92.2 µM
Procedure, shortened: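 CellTiter-Glo luminescence (cellular ATP) read-out; LYMP2-005 lymphoblastoid cells, 2500/well, 5 h pre-incubation, then 24 h compound exposure at 37 C in complete medium. Tetraoctylammonium bromide positive control; AC50 by standard Hill fit.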

[19] = Cell Viability - LYMP2-009 (AID 968); details: LYMP2-009 lymphoblastoid cell viability; series mostly up to 92.2 µM; note: nearly all actives have a fitted effect of over 55% in size
[20] = Cell Viability - LYMP2-011 (AID 969); details: LYMP2-011 lymphoblastoid cells viability; series mostly up to 92.2 µM; note: nearly all actives have a fitted effect of over 60% in size
Procedure, shortened: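 2500 cells/well, 5 hr 37 C; compound added, 24 hr 37 C; CellTiter-Glo 30 min RT; luminescence. qHTS concentration-response, Hill-equation AC50. Tetraoctylammonium bromide positive control.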

[21] = Cell Viability - LYMP2-013 (AID 970); details: LYMP2-013 lymphoblastoid cells viability; series mostly up to 92.2 µM; note: nearly all actives have a fitted effect of over 55% in size
Procedure, shortened: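 qHTS; 2500 lymphoblastoid cells/well; 5 hr 37 C settle; cpd 24 hr 37 C; CellTiter-Glo, 30 min RT; luminescence. AC50 = Hill fit.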

[22] = Cell Viability - LYMP2-015 (AID 971); details: LYMP2-015 lymphoblastoid cell viability; series mostly up to 92.2 µM; note: nearly all actives have a fitted effect of over 55% in size
Procedure, shortened: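 Luminescent ATP read-out (CellTiter-Glo) served as the viability measure after lymphoblastoid cells were exposed to compounds for 24 hours at 37 C. Concentration-response data were fitted with the Hill equation to give AC50.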

[23] = Cell Viability - LYMP2-017 (AID 972); details: LYMP2-017 lymphoblastoid cell viability; series mostly up to 92.2 µM; note: nearly all actives have a fitted effect of over 55% in size
Procedure, shortened: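 2500 cells/well, 5 h 37 C; cpd 24 h 37 C in complete medium; CellTiter-Glo, 30 min RT; luminescence (ATP). AC50 via Hill fit, qHTS.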

[24] = Cell Viability - LYMP2-019 (AID 973); details: LYMP2-019 lymphoblastoid cell line viability; series mostly up to 92.2 µM; note: nearly all actives have a fitted effect of over 55% in size
Procedure, shortened: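 Luminescent ATP read-out (CellTiter-Glo, 30 min room temperature) served as the viability measure after 24 hr treatment of lymphoblastoid cells at 37 C. Concentration-response data were fitted to the Hill equation for AC50.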

[25] = Cell Viability - LYMP2-021 (AID 974); details: LYMP2-021 lymphoblastoid cells viability; series mostly up to 92.2 µM
Procedure, shortened: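 Plate 2500 lymphoblastoid cells per well and incubate 5 hr at 37 C. Add compounds over a concentration range and incubate 24 hr at 37 C. Add CellTiter-Glo, wait 30 min at room temperature, read luminescence.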

[26] = Cell Viability - LYMP2-023 (AID 975); details: LYMP2-023 lymphoblastoid cell viability; series mostly up to 92.2 µM
Procedure, shortened: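 2500 cells/well, 5 hr 37 C; cpd 24 hr 37 C; CellTiter-Glo, 30 min RT; luminescence. qHTS conc-response, Hill fit -> AC50. Pos ctrl tetraoctylammonium bromide.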

[27] = Cell Viability - LYMP2-025 (AID 976); details: LYMP2-025 lymphoblastoid cell viability; series mostly up to 92.2 µM
Procedure, shortened: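 Seed 2500 LYMP2-025 cells/well; 5 hr at 37 C; add compound; 24 hr at 37 C; add CellTiter-Glo; 30 min RT; read luminescence. AC50 from Hill-modelled concentration-response.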

[28] = Cell Viability - LYMP2-002 (AID 977); details: LYMP2-002 lymphoblastoid cell viability, qHTS; series mostly up to 92.2 µM
Procedure, shortened: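 Luminescent ATP readout (CellTiter-Glo, 30 min room temperature) after 24 h compound exposure at 37 C of a human lymphoblastoid line, 2500 cells/well. AC50 values derived by standard Hill fitting of qHTS concentration-response data.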

[29] = Cell Viability - LYMP2-006 (AID 978); details: LYMP2-006 lymphoblastoid cell viability, qHTS; series mostly up to 92.2 µM; note: nearly all actives have a fitted effect of over 60% in size
Procedure, shortened: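 Human lymphoblastoid cells, 2500 per well, were preincubated 5 hr at 37 C, then exposed to compounds for 24 hr at 37 C in complete medium. Viability was read as intracellular ATP by CellTiter-Glo luminescence; AC50 from Hill-equation fits of qHTS concentration-response data.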

[30] = Cell Viability - LYMP2-008 (AID 980); details: LYMP2-008 lymphoblastoid cell viability, qHTS; series mostly up to 92.2 µM; note: nearly all actives have a fitted effect of over 60% in size
Procedure, shortened: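 qHTS, human lymphoblastoid line, 2500 cells/well; 5 hr preincubation, 24 hr compound, 37 C. CellTiter-Glo ATP luminescence. AC50 via Hill equation. Tetraoctylammonium bromide positive control.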

Measured: Potency

Sequence of Cytochrome P450 3A4 (Homo sapiens) (P08684 whole entry, looked up): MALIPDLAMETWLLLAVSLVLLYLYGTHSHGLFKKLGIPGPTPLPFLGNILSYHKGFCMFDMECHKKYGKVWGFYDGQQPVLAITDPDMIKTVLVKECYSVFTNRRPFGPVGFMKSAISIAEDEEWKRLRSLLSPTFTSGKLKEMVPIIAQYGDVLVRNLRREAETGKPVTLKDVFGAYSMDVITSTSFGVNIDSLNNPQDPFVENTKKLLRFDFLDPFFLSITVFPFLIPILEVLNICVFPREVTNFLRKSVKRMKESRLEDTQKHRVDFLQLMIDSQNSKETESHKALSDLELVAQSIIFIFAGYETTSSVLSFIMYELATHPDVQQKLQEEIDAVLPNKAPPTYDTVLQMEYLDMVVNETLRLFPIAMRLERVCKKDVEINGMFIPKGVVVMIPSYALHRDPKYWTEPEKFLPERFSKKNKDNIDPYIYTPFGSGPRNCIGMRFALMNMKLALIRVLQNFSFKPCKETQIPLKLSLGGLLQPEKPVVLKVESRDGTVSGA
Sequence of Cytochrome P450 2C19 (Homo sapiens) (P33261 whole entry, looked up): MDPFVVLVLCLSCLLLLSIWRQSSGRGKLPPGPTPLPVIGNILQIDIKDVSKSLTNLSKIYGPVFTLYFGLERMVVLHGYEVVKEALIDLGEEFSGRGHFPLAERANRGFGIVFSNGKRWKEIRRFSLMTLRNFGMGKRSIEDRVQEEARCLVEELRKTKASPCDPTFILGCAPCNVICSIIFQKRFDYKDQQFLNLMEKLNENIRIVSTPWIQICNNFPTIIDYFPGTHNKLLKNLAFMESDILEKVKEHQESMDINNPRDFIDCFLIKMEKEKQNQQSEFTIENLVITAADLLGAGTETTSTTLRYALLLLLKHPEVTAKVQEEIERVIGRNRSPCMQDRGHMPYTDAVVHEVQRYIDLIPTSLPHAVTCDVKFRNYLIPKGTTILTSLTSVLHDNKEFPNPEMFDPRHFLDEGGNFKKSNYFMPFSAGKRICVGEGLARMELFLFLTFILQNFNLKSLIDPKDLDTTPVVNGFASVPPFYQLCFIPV
Sequence of Cytochrome P450 2C9 (Homo sapiens) (P11712 whole entry, looked up): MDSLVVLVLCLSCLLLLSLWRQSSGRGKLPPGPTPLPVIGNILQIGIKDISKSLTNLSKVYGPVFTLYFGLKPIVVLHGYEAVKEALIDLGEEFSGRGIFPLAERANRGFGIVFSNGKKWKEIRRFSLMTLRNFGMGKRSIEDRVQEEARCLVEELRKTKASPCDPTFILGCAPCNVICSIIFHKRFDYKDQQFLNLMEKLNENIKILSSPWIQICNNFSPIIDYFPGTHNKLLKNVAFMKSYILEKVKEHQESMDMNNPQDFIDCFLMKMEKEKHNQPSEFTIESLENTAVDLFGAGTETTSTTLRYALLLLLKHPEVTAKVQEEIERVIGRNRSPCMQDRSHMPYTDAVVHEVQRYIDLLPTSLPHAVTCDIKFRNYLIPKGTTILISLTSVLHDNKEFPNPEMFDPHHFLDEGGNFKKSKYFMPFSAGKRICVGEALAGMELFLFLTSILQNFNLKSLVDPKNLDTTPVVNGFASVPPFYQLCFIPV
Sequence of Cytochrome P450 2D6 (Homo sapiens) (P10635 whole entry, looked up): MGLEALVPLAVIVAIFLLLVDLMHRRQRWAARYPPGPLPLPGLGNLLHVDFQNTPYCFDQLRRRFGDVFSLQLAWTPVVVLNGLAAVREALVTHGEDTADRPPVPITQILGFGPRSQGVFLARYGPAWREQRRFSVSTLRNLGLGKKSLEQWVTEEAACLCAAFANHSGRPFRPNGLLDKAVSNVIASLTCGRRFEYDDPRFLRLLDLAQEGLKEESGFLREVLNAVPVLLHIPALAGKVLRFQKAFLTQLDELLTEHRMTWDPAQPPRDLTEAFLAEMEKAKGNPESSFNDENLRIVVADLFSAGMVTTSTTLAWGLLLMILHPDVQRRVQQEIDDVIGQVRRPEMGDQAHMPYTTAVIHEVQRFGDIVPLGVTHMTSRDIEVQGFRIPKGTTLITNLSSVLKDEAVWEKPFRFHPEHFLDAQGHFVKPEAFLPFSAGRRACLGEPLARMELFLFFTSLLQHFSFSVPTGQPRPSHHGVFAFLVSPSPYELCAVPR

CC(CCC(=O)O)(c1ccc(O)cc1)c1ccc(O)cc1
inactive: [1] | [2] | [3] | [4] | [5] | [6] | [7] | [8] | [9] | [10] | [11] | [12] | [13] | [14] | [15] | [16] | [17] | [18] | [19] | [20] | [21] | [22] | [23] | [24] | [25] | [26] | [27] | [28] | [29] | [30]

From PubChem BioAssay (NCATS)
